PAFAH1B2 FP inh – PAFAH1B2 (human) inhibition; 340,000 compounds, 1.2% hits; P68402; recombinant PAFAH1B2, FP-rhodamine activity probe, fluorescence polarization; inhibition, % at 3.39 µM;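 active = inhibition above the mean of all tested compounds plus 3 SD, cut at about 24% in these data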;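 note: 0% = enzyme with DMSO and 100% = wells lacking PAFAH1B2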
PAFAH1B3 inh – PAFAH1B3 (human) inhibition; Q15102; recombinant PAFAH1B3, FP-rhodamine probe, fluorescence polarization; inhibition, % at 3.39 µM; 340,000 compounds, 0.28% hits;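 active = inhibition above the screen-wide average of all tested compounds plus 3 SD, cut at about 25% in these data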;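 note: 0% = enzyme with DMSO only and 100% = wells lacking PAFAH1B3 protein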
PKA-R2B act – activators of human PKA-R2B complex; PKA-R2B holoenzyme dissociation, Cy5-IP20 fluorescence polarization; R2B truncated from residue 108, S112A mutant; 0% DMSO only, 100% 113 µM cGMP; activation, % at 11.4 µM; 340,000 compounds, 0.079% hits; AID 504700;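 active = activation above a cutoff set at the mean over all compounds plus 3 SD, cut at about 18% in these data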;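 note: higher means more holoenzyme dissociation and a rise in polarization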
Target sequence (P31323 whole entry, looked up, other chains not shown, the tested form may be a part): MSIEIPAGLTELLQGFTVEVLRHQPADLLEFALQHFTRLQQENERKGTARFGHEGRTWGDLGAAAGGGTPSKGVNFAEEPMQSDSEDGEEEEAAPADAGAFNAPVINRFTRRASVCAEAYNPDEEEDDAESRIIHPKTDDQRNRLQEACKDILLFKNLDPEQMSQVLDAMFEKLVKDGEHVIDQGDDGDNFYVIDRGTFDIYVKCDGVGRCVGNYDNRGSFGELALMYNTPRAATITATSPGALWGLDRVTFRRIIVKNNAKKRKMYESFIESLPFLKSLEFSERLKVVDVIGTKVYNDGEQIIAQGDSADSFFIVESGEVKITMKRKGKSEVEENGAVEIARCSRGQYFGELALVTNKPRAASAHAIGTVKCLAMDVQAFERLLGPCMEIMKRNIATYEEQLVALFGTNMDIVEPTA
pPAFAH inh – pPAFAH (human) enzyme inhibition | inhibition, % at 3.39 µM | AID 463082 | recombinant pPAFAH, FP-rhodamine probe fluorescence polarization | 330,000 compounds, 1.5% hits;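 active = inhibition above the mean inhibition across the screen plus 3 SD, cut at about 25% in these data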;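 note: inhibitors block binding of the rhodamine activity-based probe so polarization drops; 0% = enzyme with DMSO and 100% = wells lacking pPAFAH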
PKA-R1A act – PKA-R1A complex activation. PKA-R1A dissociation, Cy5-IP20 fluorescence polarization; scaled: DMSO 0%, 113 µM cGMP 100%. activation, % at 11.4 µM. 340,000 compounds, 0.083% hits. AID 504707;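 active = percent activation above the mean of all tested compounds plus 3 SD, cut at about 19% in these data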;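 note: higher means more PKAc released from R1A so a rise in polarization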
PAFAH2 inh – PAFAH2 (human) inhibition; Q99487; recombinant PAFAH2, FP-rhodamine activity probe, fluorescence polarization; inhibition, % at 3.39 µM; 340,000 compounds, 0.99% hits; AID 492956;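 active = inhibition above the mean over all tested compounds plus 3 SD, cut at about 30% in these data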;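 note: inhibitors block probe labeling of enzyme so polarization drops; 0% = enzyme with DMSO and 100% = wells lacking PAFAH2 protein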
pPAFAH confirm – pPAFAH (human) inhibition, confirmed; shares compounds with pPAFAH inh; recombinant pPAFAH, FP-Rh probe fluorescence polarization; inhibition, % at 3.39 µM; 2,300 compounds, 72% hits; AID 463230;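 active = mean inhibition of the triplicate above the hit cutoff set for the earlier primary screen, cut at about 25% in these data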;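 note: 0% = enzyme with DMSO and 100% = wells lacking pPAFAH enzyme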
An asterisk follows results filed as active; x = no result given. A selection: hits, their analogues and other compounds. The true share with any hit is near 2.6%.

SMILES	PAFAH1B2 FP inh	PAFAH1B3 inh	PKA-R2B act	pPAFAH inh	PKA-R1A act	PAFAH2 inh	pPAFAH confirm
C=CCNC(=O)/C(C#N)=C/c1ccccc1Cl	-4	-4	-20	-5	-3	4	x
COc1ccc(C2=Nn3c(nnc3-c3ccco3)SC2)cc1	7	11	-1	7	1	7	x
Cc1ccc(C(C)C)c(OCc2ccc(C(=O)N/N=C/c3ccc(O)c(O)c3)cc2)c1	-1	34*	-3	61*	-7	14	84*
Nc1cccc2c(=O)c3ccccc3[nH]c12	2	13	0	41*	-3	-1	10
Cc1ccc(NC(=O)c2ccccc2F)cc1S(=O)(=O)N1CCCCCC1	0	-1	-13	-2	-3	6	x
CCCCCCc1c(C)c2ccc(OCC(=O)N[C@@H](Cc3ccccc3)C(=O)O)cc2oc1=O	13	7	4	38*	-13	16	21
CCOC(=O)CSc1nnc(-c2ccccc2NC(=O)c2ccccc2)o1	1	-3	1	3	-2	-23	x
CC(Oc1ccc(F)cc1)C(=O)N(CCC1=CCCCC1)c1c(N)n(Cc2ccccc2)c(=O)[nH]c1=O (configuration not stated)	4	7	-1	3	-5	-1	x
COc1cc(C(=O)Oc2c(CN3CCOCC3)cc(Cl)c3cccnc23)cc(OC)c1OC	1	5	-5	40*	-10	4	5
COc1ccc(-n2c(SCC#N)nnc2-c2ccc(NS(=O)(=O)c3ccc(C)cc3)cc2)cc1	4	6	6	26*	-6	7	x
CCc1ccccc1NC(=O)c1ccc(NS(C)(=O)=O)cc1	x	x	x	5	x	x	x
CN1CCC(N(C)C(=O)c2ccc(Cl)c(S(=O)(=O)N(C)c3ccc(Cl)cc3)c2)CC1	12	1	-4	-1	-6	3	x
COc1ccc(C(NC(=O)/C=C\c2ccco2)c2ccc(OC)c(OC)c2)cc1 (configuration not stated)	3	2	-10	5	-4	1	x
COc1cccc(/C=C/C(=O)OCC(=O)Nc2ccc3c(c2)OCO3)c1	x	x	-7	x	8	x	x
CCCC(=O)Nc1sc(C)c(C)c1C#N	2	2	-3	1	-2	-6	x
O=C(C1CC(=O)N(C2CCCCC2)C1)N1CCN(c2cccc(C(F)(F)F)c2)CC1 (configuration not stated)	4	2	3	4	0	4	x
O=C(COC(=O)c1ccc([N+](=O)[O-])s1)Nc1ccc(F)cc1	10	34*	0	12	-1	52*	x
Cc1cc(C(=O)CSc2nc(N)cc(=O)[nH]2)c(C)n1CCc1ccc(F)cc1	-4	-12	-12	61*	2	-9	62*
COCCN=c1scc(-c2cccs2)n1/N=C/c1ccc(O)c(O)c1O	-7	-6	-1	44*	-2	9	75*
O=C(CCN1C(=O)C2CCCCC2C1=O)Nc1cc([N+](=O)[O-])ccc1Cl (configuration not stated)	7	10	-2	-4	-3	9	x
CC1=Nc2ccccc2/C1=C/c1sc(=N)n(-c2nccs2)c1O	9	16	3	56*	-12	24	51*
COC(=O)c1ccccc1NC(=O)CCC(=O)N1CCSc2ccccc21	9	-2	-4	41*	12	1	4
O=C(Cn1c(=O)n(Cc2ccco2)c(=O)c2c3c(sc21)CCCCC3)c1ccccc1	-1	1	-1	37*	-9	18	11
O=C(OCC(=O)N1CCN(C(=O)c2ccco2)CC1)c1cc(S(=O)(=O)Nc2ccc(Cl)cc2)ccc1O	33*	4	0	62*	8	13	68*
CCCCCCC[C@@H](C/C=C/CCC(=O)N(C)C/C(=C/Cl)C/C(=C\C(=O)N1C[C@H](O)CC1=O)OC)OC	5	5	-9	41*	-9	2	37*
SMILES	PAFAH1B2 FP inh	PAFAH1B3 inh	PKA-R2B act	pPAFAH inh	PKA-R1A act	PAFAH2 inh	pPAFAH confirm
Nc1ccc(C(=O)N/N=C\c2cc(N=Nc3cccc4ccccc34)ccc2O)cc1	17	12	-14	77*	2	6	53*
CCN(CC)c1ccc(-c2nn3c(-c4n[nH]c5c4CCC5)nnc3s2)cc1	2	2	-7	35*	-8	20	45*
COc1ccccc1NS(=O)(=O)c1ccc(C)c(C(=O)N2CCN(c3ccc(O)cc3)CC2)c1	2	7	-1	4	-2	6	x
Cc1ccc(SCc2cc(=O)c3c(=O)n(-c4ccccc4)[nH]c3[nH]2)cc1	25*	14	3	46*	-12	25	21
COc1ccc(-n2cccc2/C=C2\C(=N)N3N=C(c4ccco4)SC3=NC2=O)cc1	0	-7	-4	47*	-9	27	63*
Cc1cccc(SCc2noc(C(=O)NCC3CCCO3)c2C(=O)O)c1 (configuration not stated)	0	9	-9	5	6	11	x
CC(=O)NNC(=O)c1cc2sccc2s1	-2	14	-12	3	7	8	x
COc1ccc(CNC(=O)COc2ccc(S(=O)(=O)N3CCOCC3)cc2)cc1	3	2	-2	7	-9	2	x
COc1ccc(CN2CCC[C@]3(N[C@H](c4ccccc4)[C@@H]4C(=O)N(C)C(=O)[C@@H]43)C2=O)cc1	x	x	-1	x	7	x	x
O=C(c1cc(-c2ccc(Cl)cc2)on1)N1CCOCC1	1	2	8	4	6	-3	x
NC(=O)c1ncn([C@@H]2O[C@H](CNCc3ccc(-c4cc(C(F)(F)F)ccc4Cl)o3)[C@@H](O)[C@H]2O)n1	8	-2	-4	x	0	0	x
CCCCC/C=C\C/C=C\C/C=C\CCCCC(=O)O	-1	4	0	38*	-12	10	17
C=C1c2cccc(O)c2C(=O)C2C(=O)[C@]3(O)C(=O)C(C(N)=O)C(=O)[C@@H](N(C)C)[C@@H]3[C@@H](O)[C@H]12 (some centres not stated)	33*	45*	5	92*	5	52*	9
O=C(CC1Nc2cccc3cccc(c23)NC1=O)Nc1ccccc1 (configuration not stated)	4	18	4	52*	-2	58*	12
CCOCCCNC(=S)N1CCCN(c2nc3cc(C)c(C)cc3cc2C#N)CC1	7	4	-1	-2	-9	2	x
